Measurements reported in PubChem BioAssay AID493098 (Sanford-Burnham Center for Chemical Genomics, 2011).
The whole screen tested about 340,000 compounds, of which about 1,700 (0.5%) were called active. Many of the other results were omitted from the sample, so actives are more common in it than they were. A number with no mark means an inactive call.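 The calls were made as follows: active = compounds whose inhibition of the agonist-driven luminescence signal at 20 µM reaches about 50% (limit read from the data); inactive = the rest.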

The molecules below were run against C-C chemokine receptor type 6 (Homo sapiens) (UniProt P51684) (assay: blockers of CCL20-driven beta-arrestin recruitment to CCR6 – cell-based, CHO-K1, luminescence, uHTS, primary screen (AID 493098;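 also: cells stimulated with CCL20 at 14 nM final; plate controls were DMSO with CCL20 for no effect and DMSO without agonist for full effect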)). Details: CHO-K1 CCR6 PathHunter beta-arrestin, CCL20-stimulated, at 20 µM, active compounds read high.
Sequence of C-C chemokine receptor type 6 (Homo sapiens) (P51684 whole entry, looked up): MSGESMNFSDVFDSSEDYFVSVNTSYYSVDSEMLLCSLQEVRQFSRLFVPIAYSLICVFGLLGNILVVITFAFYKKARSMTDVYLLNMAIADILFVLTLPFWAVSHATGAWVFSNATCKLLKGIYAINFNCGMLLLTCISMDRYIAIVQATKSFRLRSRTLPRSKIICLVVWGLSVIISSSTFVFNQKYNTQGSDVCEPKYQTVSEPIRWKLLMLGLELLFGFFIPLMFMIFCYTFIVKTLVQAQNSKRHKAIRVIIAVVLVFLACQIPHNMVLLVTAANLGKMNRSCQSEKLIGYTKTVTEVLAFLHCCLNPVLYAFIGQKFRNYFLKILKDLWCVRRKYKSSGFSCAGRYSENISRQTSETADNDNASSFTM

Compound | inhibition
Cc1nn(-c2ccccc2)c(C)c1NC(=O)COC(=O)Cc1ccccc1 | -2.94%
CC(Cc1cccs1)NCc1ccc(Cl)cc1 (stereo not given) | 13.3%
CCCOC(=O)C1C2c3ccccc3C(c3ccccc32)C1C(=O)O (stereo not given) | -3.33%
COC(=O)[C@@H]1C(OC(=O)c2ccccc2)CC2CCC1N2C (stereo not given in full) | 6.3%
CC(=O)OC1C2(CC3N4C(=O)C5(CO)SSC4(CC31O)C(=O)N5C)OC(C)C(C)(C)C2=O (stereo not given) | 111% (active)
